Bioassay records from PubChem BioAssay.
Dicer inh: human Dicer pre-microRNA cleavage inhibition | Q9UPY3 | cat-ELCCA pre-miR-21 Dicer processing, chemiluminescence; stronger effect = higher value | z-score at 25 µM | 6% of 47,000 active; in the data active = z-score above about 3, passing the limit was not always enough;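 note: plate controls were vehicle for no effect and no enzyme for full effect; higher signal means more uncleaved substrate so more Dicer inhibition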
The depositor's hits bear a star. The full list was thinned out, with hits kept by preference.

How did CCCCCCCCSc1ncn[nH]1 do in these assays?
Dicer inh: -1.6

How did COc1ccccc1-c1coc2cc(OC(=O)c3ccco3)ccc2c1=O do in these assays?
Dicer inh: 0.65

Results for COC(=O)c1sc2cc(-c3ccc(F)cc3)sc2c1C ?
Dicer inh: 3.8*

How did Cc1cc(C)nc(Nc2ccccc2O)n1 do in these assays?
Dicer inh: 2.5

What do the screens show for `CN(C)CCN1C(=O)C(=O)/C(=C(\O)c2ccc(F)cc2)C12C(=O)N(C)c1ccccc12` (stereo unspecified)?
Dicer inh: 2.7

How did O=C(c1ccncc1)N(c1ccc2oc(=O)sc2c1)S(=O)(=O)c1ccc(Br)cc1 do in these assays?
Dicer inh: 2.1

How did O=c1nc(Nc2ccc(OC(F)(F)F)cc2)c2ccccc2o1 do in these assays?
Dicer inh: 0.39

Results for Cc1ccc(Cc2nc3ccccc3[nH]2)cc1 ?
Dicer inh: -0.64

What do the screens show for `CCCCNC(=O)N(C)C1CC2C=CC1C2` (stereo unspecified)?
Dicer inh: 1.2

Results for CCCCc1ccc(-c2nc3ccccc3c(=O)o2)cc1 ?
Dicer inh: 0.32

How did C=CCN1C(=O)C(=O)c2cccc(C)c21 do in these assays?
Dicer inh: -0.39

What do the screens show for `C=CCOC(=O)C1=C(C)NC2=C(C(=O)CC(c3ccccc3)C2)C1c1ccc(O)cc1` (stereo unspecified)?
Dicer inh: 2.4

What do the screens show for `Cn1c(=O)c2c(ncn2CC(=O)NCc2ccncc2)n(C)c1=O`?
Dicer inh: 1.7

What do the screens show for `O=C(O)CSc1nc2cccnc2s1`?
Dicer inh: -0.54

Results for CCOc1cc(-c2cc(OC)c3c(C)oc(C)c3c(=O)c2)ccc1O ?
Dicer inh: 0.65

Results for CC1(C)CC(=O)c2cnn(-c3nc4ccccc4[nH]3)c2C1 ?
Dicer inh: -0.77

Results for O=C1c2cccc3cccc(c23)C(=O)N1c1ccccc1 ?
Dicer inh: 0.9

Results for O=C(Cn1c(-c2ccccc2)cc(=O)n2ncnc12)N/N=C/c1ccc2c(c1)OCO2 ?
Dicer inh: -0.78

Results for CCOC(=O)/C(C#N)=C/c1ccc(-c2ccccc2)cc1 ?
Dicer inh: 1.2

What do the screens show for `CN1c2ccccc2N(C)C1c1ccccc1`?
Dicer inh: -1.6

Results for CN(C)c1ccc(-c2nc3n(n2)C(c2ccc(F)cc2)C2=C(CCCC2=O)N3)cc1 (stereo unspecified) ?
Dicer inh: 6.7

How did CCOC(=O)C1CCCN(C(=O)Cn2cnc3c2c(=O)n(C)c(=O)n3C)C1 (stereo unspecified) do in these assays?
Dicer inh: 7.2*

Results for COc1cccc(-c2nnc(SCc3cccc(Cl)c3)o2)c1 ?
Dicer inh: -0.19

Results for CCOc1ccc2c(c1)-c1c(sn(-c3ccccc3OC)c1=S)C(C)(C)N2 ?
Dicer inh: 0.92

What do the screens show for `COc1ccc(Nc2nc(-c3cccnc3)nc3ccccc23)cc1`?
Dicer inh: -1.2

Results for COC(=O)c1cccc(Nc2nc(-c3cccnc3)nc3ccccc23)c1 ?
Dicer inh: -1.3

How did CN(C(=O)c1ccccc1)C(=O)N(C)C(=O)c1ccccc1 do in these assays?
Dicer inh: -1.4

What do the screens show for `Cc1ccc(-c2nnc(-c3cccs3)o2)cc1`?
Dicer inh: 2.9

What do the screens show for `Cc1cc(C)nc(Nc2ncc(O)n2-c2ccc(C)c(C)c2)n1`?
Dicer inh: 3.6*

What do the screens show for `Cc1cc(Br)c(NC(=S)NNc2ccccc2)c(Br)c1`?
Dicer inh: 3.9

What do the screens show for `CC1(C)CC(=O)C2=C(C1)OC1CCCCC21` (stereo unspecified)?
Dicer inh: 3.4*

How did COc1ccc(/C=C/c2nn3c(COc4ccccc4)nnc3s2)cc1 do in these assays?
Dicer inh: -1.5

How did COc1ccc(NC(=O)c2cc3n(n2)C(C(F)(F)F)CC(c2ccco2)N3)cc1 (stereo unspecified) do in these assays?
Dicer inh: -1.3

Results for COc1cc2cc(-c3ccccc3)nc(C)c2cc1OC ?
Dicer inh: 0.59

What do the screens show for `Fc1ccc(Cc2cn3cc(-c4ccc(F)cc4)nc3s2)cc1`?
Dicer inh: 3.9*

Results for CCOc1nccc(C(F)(F)F)c1C(=O)N(CC)c1c(C)cccc1C ?
Dicer inh: -1.8

What do the screens show for `CN(C)NC(=O)NC(=O)c1ccc(Oc2cc(Cl)cc(Cl)c2)c([N+](=O)[O-])c1`?
Dicer inh: -0.73

What do the screens show for `Cc1nc(N2C(=O)c3oc4ccccc4c(=O)c3C2c2ccco2)sc1C` (stereo unspecified)?
Dicer inh: 0.12

What do the screens show for `O=C(O)C1C2C=CC3(CN(Cc4ccccc4)C(=O)C13)O2` (stereo unspecified)?
Dicer inh: 3.2*

How did CCn1c(=S)ccc2ccccc21 do in these assays?
Dicer inh: -0.12

How did O=C(Nc1csc(C(F)(F)F)c1-c1ccccc1)c1ccco1 do in these assays?
Dicer inh: 4.4*

How did COc1ccc(/C=C/c2nn3c(Cc4ccc(OC)cc4)nnc3s2)cc1 do in these assays?
Dicer inh: 4.7*

How did Cc1ccc2oc(=O)n(Cc3ccccc3OC(C)C)c2c1 do in these assays?
Dicer inh: 5.1*

Results for CC(Sc1nc2ccccc2[nH]1)c1nc2ccccc2c(=O)[nH]1 (stereo unspecified) ?
Dicer inh: 2.2

What do the screens show for `CC1NC(=S)N2C(C)NC(=S)N12` (stereo unspecified)?
Dicer inh: -1

Results for COC(=O)C1=C(C)NC2=C(C(=O)CC(c3ccc(OC)c(OC)c3)C2)C1c1ccc(SC)cc1 (stereo unspecified) ?
Dicer inh: 1.2

What do the screens show for `CCc1ccc(CN(C(=O)c2oc3ccccc3c2C)C2CCS(=O)(=O)C2)cc1` (stereo unspecified)?
Dicer inh: 3.6*

How did N#Cc1cccc(CS(=O)(=O)c2cccs2)c1 do in these assays?
Dicer inh: 7.3

How did COc1cc(C2c3c(oc4ccc(C)cc4c3=O)C(=O)N2c2nccs2)ccc1O (stereo unspecified) do in these assays?
Dicer inh: 1.6

What do the screens show for `COc1cc2c(C(=O)O)c(C)n(-c3ccccc3)c2cc1Br`?
Dicer inh: 3.1*

How did CC1=CC(C)(C)N(C(=O)CN2C(=O)C3CCCCC3C2=O)c2ccccc21 (stereo unspecified) do in these assays?
Dicer inh: -0.4

What do the screens show for `COC(=O)C1C(c2ccccc2)C(C(=O)OC)S(=O)(=O)CS1(=O)=O` (stereo unspecified)?
Dicer inh: 1.5

Results for CC(C)S(=O)(=O)c1csc(NC(=O)Nc2c(Cl)cc(Cl)cc2Cl)c1Cl ?
Dicer inh: 0.24

What do the screens show for `c1ccc(CNc2nc3ccccc3n2CCN2CCOCC2)nc1`?
Dicer inh: 5.4*

What do the screens show for `COC(=O)c1cncc(C(=O)OC)c1`?
Dicer inh: -1.1

What do the screens show for `OCCN1CCN(c2ncc(C(F)(F)F)cc2Cl)CC1`?
Dicer inh: 7.3

What do the screens show for `O=C(COc1ccc2c(=O)c(Oc3ccccc3Br)coc2c1)OC1CCCCC1`?
Dicer inh: -0.81

Results for CCOC(=O)c1ccc([N+](=O)[O-])o1 ?
Dicer inh: -2.6

What do the screens show for `NNC(=S)Nc1cccc(Cl)c1Cl`?
Dicer inh: 4.3*

What do the screens show for `CS(=O)(=O)NCCc1ccncc1`?
Dicer inh: 0.42
